The assay in a line: anaerobic choline-dependent bacterial growth inhibition – minimal medium, absorbance (AID 1963822). Particulars: Gram-negative bacterium anaerobic choline minimal medium.
Where [1] appears, read: measured here: choline growth z-score, timepoint 1, stronger effect = lower value.

The campaign covered roughly 55,000 compounds. About 90 (0.2%) were called active. The sample holds actives, similar compounds and a random draw of the others, so the mix is not that of the screen. The rule behind the calls is not given here.

Consider `Cc1ccc(C2C3=C(CCCC3=O)Nc3ccccc3N2C(=O)c2ccccc2)cc1` (stereo not drawn), for which the z-score by setting is: (stronger effect = lower value) -0.78 (inactive); under setting [1], 0.3.
On the same counts, the results for `CCCCC/C=C\CC1OC1CCCCCCCC(=O)O` (stereo not drawn) are -3.37 (active) and -3.13.
On the same counts, the results for `CC(C)(C)c1ccc(S(=O)(=O)NCc2nc(N)n(S(=O)(=O)c3ccc(C(C)(C)C)cc3)n2)cc1` are -0.11 (inactive) and 0.06.
For `O=C(Cn1nc2n(CCc3ccccc3)c(=O)c3ccccc3n2c1=O)NCc1ccccc1Cl` the same measures were 0.2 (inactive) and 0.39.
Regarding `COc1cccc(C2Nc3ccc(Cl)cc3[C@H]3OCCC[C@@H]23)c1OC` (stereo partly drawn), the z-score is 1.2 (inactive) (stronger effect = lower value) and 2.03 under setting [1].
Consider `Cc1nc(Nc2ccccc2)nc2c1C(=O)CC(C)C2` (stereo not drawn), for which the z-score by setting is: (stronger effect = lower value) 0.7 (inactive); under setting [1], 0.46.
For `CCOc1ccc(NC(=O)NCCn2c(C(F)(F)F)nc3ccccc32)cc1` the same measures were 0.3 (inactive) and 0.45.
For `c1ccc(CCNc2c3c(nc4nncn24)CCC3)cc1` the same measures were 0.56 (inactive) and 0.78.
For `Cc1nc(-c2csc(S(=O)(=O)NCc3ccccc3Cl)c2)sc1C` the same measures were -0.96 (inactive) and -0.18.
Take `O=C(Cn1c(=O)c(=O)n(Cc2ccncc2)c2ncccc21)NCCN1CCCCC1`: the z-score is, setting by setting: (stronger effect = lower value) 1.65 (inactive); under setting [1], 0.64.
Consider `CC(=O)N1CCc2cc(N3CC(C(=O)N4CCC5(CC4)OCCO5)CC3=O)ccc21` (stereo not drawn), for which the z-score (stronger effect = lower value) is -1.2 (inactive) and the z-score under setting [1] was -0.84.
For `Cc1sc2cc(C(=O)NCCN3CCN(C)CC3)[nH]c2c1CN1CCCCC1` the same measures were -0.21 (active) and -4.45.
For the compound `CCOc1ccc(NC(=O)Nc2ccc(Cn3cnc(-c4nc(-c5ccc(Cl)cc5)no4)c3)cc2)cc1`, the z-score (stronger effect = lower value) was 0.25 (inactive) and the z-score under setting [1] was 0.58.
Turning to `Cn1c(=O)n(C)c2cc(CNCC(O)c3ccccc3)ccc21` (stereo not drawn), the z-score was -0.37 (inactive) (stronger effect = lower value) and -0.32 under setting [1].
For `COC(=O)c1cnc(N(C)C2CCCCC2)c2ccccc12` the same measures were 0.22 (inactive) and -0.03.
On the same counts, the results for `Cc1cc(C)c2nc(C)cc(C(=O)NC3CC3)c2c1` are 1.05 (inactive) and 0.53.
In the case of `CC(C)NC(=O)N1CCCC(c2cccc(C(=O)NCc3ccc(Cl)cc3)c2)C1` (stereo not drawn), the z-score (stronger effect = lower value) was 0.72 (inactive) and the z-score under setting [1] came to 0.1.
Regarding `CCN1CCN(C(=O)C2CCCN(S(=O)(=O)c3cc(-c4noc(C5CC5)n4)sc3C)C2)CC1` (stereo not drawn), the z-score reads like this: (stronger effect = lower value) 0.63 (inactive); under setting [1], 0.78.
On the same counts, the results for `Cc1ccc(N2CC(c3nc(-c4ccc(N5CCCC5)cc4)no3)CC2=O)cc1C` (stereo not drawn) are 0.33 (inactive) and 0.93.
On the same counts, the results for `Cc1ccc(-c2cc(C(=O)N3CCN(C)CC3)no2)cc1C` are -2.15 (inactive) and -1.67.
Consider `O=c1c(S(=O)(=O)c2ccc(F)c(Cl)c2)c[nH]c2c(F)cc(Cl)cc12`, for which the z-score was -1.66 (inactive) (stronger effect = lower value) and -1.06 under setting [1].
For `CS(=O)(=O)NC1CCN(C(=O)C2CCCC2)C1` (stereo not drawn) the same measures were 0.08 (inactive) and 0.92.
With `Cc1nc(N2CCC(C(=O)N3CCOCC3)CC2)c2c(C)c(C)oc2n1`, the z-score was -0.5 (inactive) (stronger effect = lower value) and -0.48 under setting [1].
For `CN(C)C(=O)CN1C(=O)COc2ccc(C(=O)NCc3ccc4c(c3)OCO4)cc21` the same measures were 0.4 (inactive) and 0.23.
For `O=C(NCCCN1CCCCC1)c1cc2n(n1)CCCN(Cc1ccc(F)cc1)C2=O` the same measures were 0.15 (inactive) and -0.23.
For `Cc1ccccc1C1CC(=O)c2cnc3c(-c4ccc(F)cc4)c(C)nn3c2C1` (stereo not drawn) the same measures were 0.81 (inactive) and 0.27.
Consider `CCCn1c(=O)c2ccccc2n2c(=O)n(CC(=O)c3ccc(C)cc3C)nc12`, for which the z-score is, setting by setting: (stronger effect = lower value) -0.82 (inactive); under setting [1], -0.89.
Turning to `CCCCOc1ccccc1C1CC(=O)Nc2c1c(C)nn2-c1ccc2nncn2n1` (stereo not drawn), the z-score was 0.78 (inactive) (stronger effect = lower value) and 0.83 under setting [1].
In the case of `COc1ccccc1N1CCN(c2ccc(=O)n(CC(=O)NCc3ccccn3)n2)CC1`, the z-score was -0.67 (inactive) (stronger effect = lower value) and -0.7 under setting [1].
For `COc1ccc(NC(=O)c2ccc(-c3nc(-c4ccccc4)no3)cc2)cc1` the same measures were -1.61 (inactive) and -1.39.
On the same counts, the results for `CCOc1ccc(NC(=O)Nc2ccc(-c3cc4cc(Cl)ccc4[nH]3)cc2)cc1` are -0.97 (inactive) and -1.43.
On to `CCN1CCN(C(=O)c2cc(N(C)S(=O)(=O)c3ccccc3)ccn2)CC1`, for which the z-score reads like this: (stronger effect = lower value) 0.78 (inactive); under setting [1], 0.89.
On the same counts, the results for `COc1ccc2nc(-n3nc(C)c4c3NC(=O)CC4c3cc(Br)ccc3OC)sc2c1` (stereo not drawn) are -0.06 (inactive) and 0.15.
For `CCCN1C(=O)c2ccccc2Sc2cc(-c3noc(/C=C/c4ccccc4)n3)ccc21` the same measures were -0.13 (inactive) and 0.3.
For `O=C(NC1CCCc2ccccc21)c1ccc(-c2cc(N3CCOCC3)ncn2)cc1` (stereo not drawn) the same measures were 0.49 (inactive) and -1.29.
As to `CC(=O)Nc1ccc(N(C)CCCc2c(C)nn(C)c2C)c(C(=O)O)c1`, the z-score is 0.96 (inactive) (stronger effect = lower value) and 0.43 under setting [1].
As to `CCCCC[C@@](C)(O)/C=C/[C@H]1C=CC(=O)[C@@H]1C/C=C\CCCC(=O)O`, the z-score is -0.26 (inactive) (stronger effect = lower value) and 0.66 under setting [1].
For `CCCCC/C=C\C/C=C\CCCCCCCCCC(=O)O` the same measures were -3.44 (active) and -3.23.
For `CCCCCC(=O)CC[C@H]1[C@H](O)CC(=O)[C@@H]1C/C=C\CCCC(=O)O` the same measures were 0.71 (inactive) and 1.09.
